Reference: PubChem BioAssay (NCI)
The panel holds about 83,000 compounds, 20% with a hit somewhere; the sample as a whole holds those more often.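 The endpoint reported here, percent growth, reads 100 for growth as untreated, 0 for no net growth and -100 for all cells dead.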 A number with no mark means an inactive call. Activity calls are given as the source filed them. The calls were made as follows: active = growth percent below 10; inactive = the rest.

How the values were obtained:
Test in all cases: NCI-60 one-dose screen, 48 h (100 = growth as untreated, 0 = no growth, -100 = all killed)
Details in all cases: 10 µM unless noted
SK-MEL-2 melanoma = test system: SK-MEL-2 melanoma
EKVX NSCLC = test system: EKVX NSCLC
SN12C renal = test system: SN12C renal
UO-31 renal = test system: UO-31 renal
TK-10 renal = test system: TK-10 renal
ACHN renal = test system: ACHN renal
CAKI-1 renal = test system: CAKI-1 renal
A498 renal = test system: A498 renal
CCRF-CEM leukemia = test system: CCRF-CEM leukemia
MOLT-4 leukemia = test system: MOLT-4 leukemia

| Structure (SMILES) | growth (SK-MEL-2 melanoma) | growth (EKVX NSCLC) | growth (SN12C renal) | growth (UO-31 renal) | growth (TK-10 renal) | growth (ACHN renal) | growth (CAKI-1 renal) | growth (A498 renal) | growth (CCRF-CEM leukemia) | growth (MOLT-4 leukemia) |
| --- | --- | --- | --- | --- | --- | --- | --- | --- | --- | --- |
| CC(=O)Nc1ccc2c(c1)c(NC(C)=O)nn2C(=O)Nc1ccc(Cc2ccccc2)cc1 | 12.9% | 71.3% | 82.9% | 68.2% | 85% | 65.8% | 49.2% | 90.6% | 89.8% | 93.6% |
| CC[C@H](Nc1ncnc(N)c1C(N)=O)c1nc2cccc(NCc3ccc(C(=O)NO)cc3)c2c(=O)n1-c1ccccc1 | 82.8% | 99.7% | 81.5% | 71.8% | 69.9% | 91% | 93.2% | 90.8% | 33% | 67.8% |
| COc1ccc(-c2cn3c(-c4ccc(OC)cc4)cnc3c(Oc3ccc4c(C)cc(=O)oc4c3)n2)cc1 | 49.4% | 50.2% | 24.5% | 75% | 35.7% | 58.1% | 71.7% | 52.4% | 93.2% |  |
| CN1CCOCCOCCOc2ccccc2NC(=O)c2nc(cnc2N)-c2ccc(cc2)S1(=O)=O | 49.8% | 80.4% | 64.7% | 42.1% | 43.7% | 8.87% (active) | 53.7% | 29.3% | 2.07% (active) | 0.82% (active) |
| Nc1c(C(=O)Nc2cccc3c2OCCO3)sc2nc3c(cc12)C(=O)CCC3 | 64.9% | 24.7% | 41.3% | 53% | 73.3% | 55.4% | 47.6% | -1.97% (active) | 16.5% | 57.6% |
| COc1ccc(-c2cn3c(ccc4ccccc43)n2)cc1 | 109% | 72.1% | 89.9% | 56.1% | 126% | 81.3% | 92.7% | 116% | 99.2% | 113% |
| CC(=O)C1=C(O)C=C2Oc3c(C(=O)/C=C/c4cc(Cl)cc(Cl)c4)c(O)c(C)c(O)c3[C@]2(C)C1=O | -62.8% (active) | -15.6% (active) | -31.8% (active) | -15.1% (active) | -17.4% (active) | -12.4% (active) | 2.74% (active) | -57.7% (active) | -22% (active) | -25.3% (active) |
| CCOC(=O)C(=Cc1ccccc1F)C(=O)OCC | 98.4% | 97.6% | 86.9% | 87.7% | 123% | 92.7% | 96.5% | 131% | 95.8% |  |
| CCOC(=O)C(Cc1cc(I)c(O)c(I)c1)NC(=O)c1ccccc1 (stereo not given) | 97.6% | 101% | 97.6% | 92.2% | 88.4% | 93.5% | 95.7% | 78.7% | 95.3% | 91.5% |
| CCCCN(CCCC)Cc1c(C)[nH]c2cc(OC)ccc2c1=O | 110% | 104% | 104% | 81.2% | 104% | 110% | 99.1% | 95.8% | 95.8% | 90.9% |
| O=C(Nc1ccc(CN2CCOCC2)cc1)c1[nH]ncc1Nc1ncnc2sccc12 | 2.93% (active) | 13.4% | 10.4% | 8.4% (active) | 8.06% (active) | 2.49% (active) | 13.2% | -36.8% (active) | 5.37% (active) | -2.6% (active) |
| O=C1NC(=O)C(CC(=O)n2c(-c3ccccc3)nc3ccccc32)C(=O)N1 | 101% | 93.6% | 99.5% | 79.6% | 116% | 101% | 90.5% | 63.6% | 104% | 108% |
| CCOC(=O)c1c2ncccc2n2c(=O)n(-c3ccc(Cl)cc3)nnc12 | 108% | 68.7% | 103% | 61% | 154% | 77.9% | 73.9% | 106% | 72% | 86.8% |
| CCOC(=O)C(C#N)C1CCCCC1 (stereo not given) | 107% | 94.9% | 79.6% | 91.1% | 91.5% | 99.4% | 75.5% | 117% | 87.2% | 79.3% |
| CC(C)CC(CC1=CCC2CC1C2(C)C)C1=C(O)C(C)(C)C(=O)C(C)(C)C1=O (stereo not given) | -18.2% (active) | 20% | 3.56% (active) | 8.44% (active) | 15.6% | 3.98% (active) | 6.44% (active) | -17.9% (active) | 1.78% (active) | -24% (active) |
| COc1ccc(CCN2CC=Cn3c2nc2ccccc2c3=O)cc1 | 46.5% | 64.9% | 32.6% | 35.2% | 77.6% | 26.7% | 26.9% | -7.45% (active) | 18.7% | 19% |
| COc1ccc(-c2cc(-c3cccnc3)nc3sc4c(=O)n(-c5ccc(C)cc5)nnc4c23)cc1OC | 107% | 103% | 94.6% | 81.1% | 115% | 93.7% | 83.1% | 88.8% | 104% |  |
| C=C1C(=O)O[C@H]2[C@H]1CC/C(Cn1cc(Cn3ccc4cc(Cl)ccc43)nn1)=C\CC[C@@]1(C)O[C@@H]21 | 18.1% | 42.4% | 19.4% | -100% (active) | -24.7% (active) | -97.8% (active) | 3.92% (active) | 45% | -27.1% (active) | -22.1% (active) |
| CC(=O)/C(=C/c1cccc(Cl)c1)C(=O)c1ccccc1 | 94.9% | 98.6% | 100% | 72.1% | 96.6% | 88.6% | 95.3% | 119% | 40.2% |  |
| CC(=O)Oc1ccc(Nc2c3ccccc3nc3ccccc23)cc1 | -30.7% (active) | 24% | 5.67% (active) | -16.4% (active) | 3.64% (active) | -31.7% (active) | -32% (active) | -37.2% (active) | -8.66% (active) | 1.46% (active) |
| O=C1c2cc3c(cc2-c2c1c1cc(Cl)c(Cl)cc1c(=O)n2C[C@H](O)CO)OCO3 | -28.3% (active) | 14.2% | -22.2% (active) | -61.3% (active) | -28% (active) | -47.2% (active) | -0.657% (active) | -73.3% (active) | -5.01% (active) | -24.8% (active) |
| COc1ccc(/C=N\NC(=O)CN2CCN(c3cc4c(cc3F)c(=O)c(C(=O)N/N=C/c3ccc(OC)cc3)cn4C3CC3)CC2)cc1 | 103% | 71.7% | 79% | 57.6% | 100% | 89.7% | 95.1% | 73.6% | 81.5% | 60% |
| COc1ccc(C(=O)COc2ccc(/C=C3\Oc4ccc(Cl)cc4C3=O)cc2)cc1 | 71.1% | 86.8% | 103% | 83.4% | 105% | 109% | 98.1% | 109% | 122% | -17.8% (active) |
| O=C(/C=C/c1cccc(Br)c1)c1ccccc1 | 93.3% | 88% | 96.6% | 71.1% | 69.7% | 95.7% | 90.6% | 87.5% | 86.2% |  |
| COc1cc(NCCCCN=C(N)N)c2ncccc2c1 | 27.3% | 65.2% | -14.5% (active) | 90.3% | 70.9% | 93.6% | 98.2% | 74.5% | 90.7% | 67.5% |
| CC(C)Oc1nc2c(c(=O)n(C)c(=O)n2C)n1C | 107% | 103% | 108% | 91.3% | 95.3% | 101% | 100% | 106% | 95.3% | 94.4% |
| CCOC(=O)Cc1cnn(C)c1NC(=O)c1ccc(Cl)cc1NC(C)=O | 84.6% | 76.3% | 94.8% | 91.6% | 78.8% | 111% | 64.8% | 105% | 97.8% | 102% |
